{"source": "PubChem BioAssay AID652017", "about": "(The Scripps Research Institute Molecular Screening Center, 2013)", "note": "In all, about 370,000 compounds went through this assay and about 3,800 (1%) were called active. Many of the other results were omitted from the sample, so actives are more common in it than they were. Unmarked numbers belong to inactive results. Cut-off read from the data, not from the text of the source: active = activation above about 7.8%; inactive = the rest."}
{"test": "SMARCA2 (BRM) function activators, primary screen, cell-based, luminescence, high throughput (AID 652017);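 note: 0% = vehicle wells and 100% = reference activator wells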", "conditions": "MG213 cells, MMTV-luciferase reporter, dexamethasone, overnight; at 9.1 µM; stronger effect = higher value"}
{"smiles": "O=C(C(=O)N1CCc2ccccc2C1)c1c[nH]c2ccccc12", "activation": "0.35%"}
{"smiles": "CCC(C)(C)c1ccc(Oc2ccc(NC(=O)COC(=O)C3=COCCO3)cc2)cc1", "activation": "-10.1%"}
{"smiles": "Cc1ccc(S(=O)(=O)c2c[nH]c3ccc(Cl)cc3c2=O)cc1", "activation": "10.9% (active)"}
{"smiles": "O=C(NCc1ccccc1)c1onc(CSc2nc3ccccc3[nH]2)c1C(=O)NCc1ccccc1", "activation": "-0.17%"}
{"smiles": "COc1ccc(C)cc1N(C)C(=O)c1coc(=O)c2ccccc12", "activation": "-4.4%"}
{"smiles": "Cc1cc(C)n2nc(CNS(=O)(=O)c3c(F)c(F)c(F)c(F)c3F)nc2n1", "activation": "9.77% (active)"}
{"smiles": "Cc1ccsc1C(=O)NC1CCCCC1C", "note": "(configuration not stated)", "activation": "-1.24%"}
{"smiles": "C/C(=N\\c1nc2ccccc2n1C)c1cc(Cl)ccc1O", "activation": "0.8%"}
{"smiles": "Cc1ccc(C(=O)OC2=CC(=O)CC(C)(C)C2)cc1", "activation": "2.66%"}
{"smiles": "COc1ccc(Cl)cc1C(=O)NNC(=O)c1nc2nc(C)cc(C)n2n1", "activation": "-0.45%"}
{"smiles": "Cc1cc(C)cc(-c2nnc(SCC(=O)NC3CC3)o2)c1", "activation": "2.96%"}
{"smiles": "Cc1ccc(-c2c[n+](=O)c3c(n2[O-])CCC3)cc1", "activation": "-3.37%"}
{"smiles": "O=C(NCc1ccncc1)C(=O)NCc1ccco1", "activation": "-0.15%"}
{"smiles": "COc1cc(CN2CCC(C(N)=O)CC2)ccc1OCc1ccccc1", "activation": "10.4% (active)"}
{"smiles": "CCOC(=O)Nc1ccc(S(=O)(=O)N(C)C(C)C)cc1", "activation": "-0.48%"}
{"smiles": "COC(=O)[C@]1(C#N)CC(=O)N(CC2CCCCC2)[C@@H]1c1ccccc1", "activation": "-6.17%"}
{"smiles": "C[C@H](C(=O)N(C)c1ccccc1)[C@@H](O)c1ccc2ccccc2c1", "activation": "-2.92%"}
{"smiles": "COc1ccc(S(=O)(=O)NC(=O)C2(C)CCN2C(=O)c2ccccc2CCc2ccccc2)cc1", "note": "(configuration not stated)", "activation": "-0.47%"}
{"smiles": "CC1CCCCN1C(=S)NCc1ccccc1", "note": "(configuration not stated)", "activation": "8.25% (active)"}
{"smiles": "Cc1nnc(NC(=O)CSc2nccn2-c2cccc(C)c2C)s1", "activation": "-0.75%"}
{"smiles": "C[C@]1(C(=O)NCCc2c[nH]c3ccccc23)C=C[C@@H](Cc2ccccc2)N1C(=O)c1ccccc1", "activation": "1.41%"}
{"smiles": "Cc1cc(OC(=O)c2ccc(OC(C)C)cc2)c([N+](=O)[O-])c(=O)[nH]1", "activation": "-2.6%"}
{"smiles": "COC[C@@H]1CCCN1c1ccc2c(c1)O[C@H](C)CCN(C1CC1)S2(=O)=O", "activation": "-0.54%"}
{"smiles": "CN(CCO)c1cccc2c1S(=O)(=O)N(Cc1cn(Cc3ccc(C(F)(F)F)cc3)nn1)Cc1ccccc1O2", "activation": "3.38%"}
{"smiles": "O=C1NC[C@@H](CCCCN2CCN(CCc3ccc(O)cc3)C(=O)C2=O)N(CC2CCCCC2)C1=O", "activation": "0.65%"}
{"smiles": "Cc1ccc(Cl)cc1NC(=O)C1CCN(S(C)(=O)=O)CC1", "activation": "-0.58%"}
{"smiles": "Cn1cccc1/C=N/NC(=O)c1ccc(OC(F)(F)C(F)F)cc1", "activation": "8.72% (active)"}
{"smiles": "CCc1nn(-c2cc(Oc3cccc4ccccc34)nc(-c3ccccc3)n2)c(N)c1C#N", "activation": "0.3%"}
{"smiles": "CC1Cc2ccccc2N1C(=O)CSc1nc2ccccc2o1", "note": "(configuration not stated)", "activation": "1.43%"}
{"smiles": "CO/N=C/CC(=O)c1ccc(OC)cc1", "activation": "4.21%"}
{"smiles": "O=C(CN1CCCc2ccccc21)NCc1ccc(F)cc1", "activation": "4.7%"}
{"smiles": "Cc1ccc(NC(=O)Cc2cccc(F)c2)c(S(=O)(=O)N2CCOCC2)c1", "activation": "-4.77%"}
{"smiles": "Cc1nnc(NC(=O)Cn2c(=O)sc3ccccc32)s1", "activation": "8.41% (active)"}
{"smiles": "S=C(NCCCc1cnc[nH]1)NCCCN(Cc1ccc(Cl)c(Cl)c1)c1ccc(Br)cn1", "activation": "-3.8%"}
{"smiles": "C=CCN1C(=O)[C@@H](CC(=O)NCCCOCCCC)[C@]2(C(=O)OCC)CCCCC/C=C/12", "activation": "-1.57%"}
{"smiles": "COc1ccc(OCC(=O)NCCc2ccc(S(N)(=O)=O)cc2)cc1", "activation": "2.09%"}
{"smiles": "O=C(NCC1CCCO1)c1cc2c(s1)CCCC2", "note": "(configuration not stated)", "activation": "10.9% (active)"}
{"smiles": "O=C(c1cc(C2CCCCN2S(=O)(=O)c2ccccc2)on1)N1CCOCC1", "note": "(configuration not stated)", "activation": "-0.23%"}
{"smiles": "CCCC[C@H]1C2CC(OC(=O)NCc3ccccc3)C(C2)[C@H]2CCCCN21", "note": "(some centres not stated)", "activation": "-0.93%"}
{"smiles": "Cc1cc(C)c2nc(N3CCC(C(=O)NCCN4CCOCC4)CC3)sc2c1", "activation": "-1.84%"}
{"smiles": "Nc1nc(SCCOc2ccccc2)n[nH]1", "activation": "-0.38%"}
{"smiles": "CSc1nnc(SCc2nc3sc(C(=O)O)c(C)c3c(=O)[nH]2)s1", "activation": "-1.68%"}
{"smiles": "COC(=O)[C@@]12CCCCC3=C1N(CCC3)C(=O)[C@H]2CC(=O)NCc1cccc2ccccc12", "activation": "-2.69%"}
{"smiles": "Cc1ccc(-c2c(C)n([O-])c3c([n+]2=O)CCC3)cc1", "activation": "14.5% (active)"}
{"smiles": "O=C(NCCCc1ccccc1)C(=O)c1c[nH]c2ccccc12", "activation": "7.21%"}
{"smiles": "O=C(CSc1n[nH]c(-c2cccnc2)n1)Nc1ccnc2ccccc12", "activation": "-1.59%"}
{"smiles": "CC1(C)O[C@@H]2CC3C4C[C@H](F)C5=CC(=O)C=CC5(C)C4C(O)CC3(C)[C@]2(C(=O)CO)O1", "note": "(some centres not stated)", "activation": "-1.35%"}
{"smiles": "Cc1cc2oc3ccc(NCCC4CCCN4C)cc3c(=O)c2cc1C", "note": "(configuration not stated)", "activation": "8.67% (active)"}
{"smiles": "C=CCc1ccc(OCCOc2cccc(/C=N/n3cnnc3)c2)c(OC)c1", "activation": "2.79%"}
{"smiles": "COc1ccc(Cn2ccc3ccc(-c4ccc5ccn(Cc6ccccc6C)c5c4)cc32)cc1", "activation": "-1.41%"}
{"smiles": "CN(C)S(=O)(=O)c1ccc2oc(SCC(=O)Nc3ccccc3F)nc2c1", "activation": "12% (active)"}
{"smiles": "Cc1ccc(-n2cc3ccc([N+](=O)[O-])cc3n2)cc1", "activation": "3.85%"}
{"smiles": "O=C(Nc1ccc2sc3ccccc3c(=O)c2c1)c1ccccc1Cl", "activation": "5.49%"}
{"smiles": "COCc1nc2ccccc2n1Cc1ccccc1Br", "activation": "-3.44%"}
{"smiles": "COc1ccc(CSc2nnc(-c3cccc(C)c3)n2C)cc1", "activation": "-2.04%"}
{"smiles": "COC(=O)c1cccc(Cn2ccc3ccc(-c4ccc5ccn(C(=O)C6CCCCC6)c5c4)cc32)c1", "activation": "-0.58%"}
{"smiles": "Cn1sc(=O)c2cc(S(=O)(=O)NC3CC3)ccc21", "activation": "8.34% (active)"}
